# Data published in PubChem BioAssay AID2205 (University of Pittsburgh Molecular Library Screening Center, 2009).
# The whole screen tested about 200,000 compounds, of which about 1,600 (0.8%) were called active. This is one part of a sample in which actives are shown more often than they occur.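 The calls were made as follows: active = plate Z-score above 3 for both tubulin-high and condensed-nucleus cell shares, with cell loss under 80%, at 10 µM; inactive = the rest, inconclusive results apart.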
# Assay: microtubule stabilizers in HeLa cells, primary screen, imaging, high-content imaging (AID 2205);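 as to % tubulin-high responders: anti alpha tubulin signal scored within the nucleus-defined area of each cell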;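 as to toxicity: 0% = mean cell density of plate MIN control wells and 100% = no cells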
# Conditions: HeLa tubulin immunostaining HCS, 24 h, at 10 µM; % Hoechst-high responders: measured here: nuclear condensation Hoechst responders, stronger effect = higher value; % tubulin-high responders: stronger effect = higher value; toxicity: measured here: cytotoxicity by cell density
SMILES,% Hoechst-high responders [%],% tubulin-high responders,toxicity [%]
Cc1cccc2c(CCN)c[nH]c12,2.2,2.61% (inactive),4.06
O=C(c1cc(-c2ccncc2)nc2ccccc12)N1CCC2(CC1)OCCO2,1.52,3.12% (inactive),6.16
CN1CCN(C(=O)COc2ccc(C(C)(C)C)cc2Br)CC1,1.35,1.46% (inactive),9.25
CC(Cc1cccs1)NCc1ccc(Cl)cc1 (stereo not given),2.36,3.24% (inactive),0.83
Cc1cccc(-n2c(C)nc3cc(C(=O)N4CCC5(CC4)OCCO5)ccc32)c1,32.4,48.1% (active),34.2
COc1cc(-n2c(=S)[nH]c3ccc(C)cc3c2=O)c(Cl)cc1Cl,23.7,12.4% (active),29
Cc1cc(C)cc(NC(=S)NC2CC3CCCC(C2)N3Cc2cccs2)c1 (stereo not given),1.98,3.91% (inactive),8.8
O=C(O)CCn1cc(C=C2C(=O)NC(=S)NC2=O)c(-c2cccc(Br)c2)n1,1.76,1.65% (inactive),3.44
Cc1ccc(-c2cc(C(=O)N3CCC4(CC3)OCCO4)no2)cc1,2.17,2.98% (inactive),5.89
C[N+]12CN3CN(CN(C3)C1)C2,0.953,7.11% (inactive),4.73
